# Results reported in publication PMC9838217, “Structure of SALL4 zinc finger domain reveals link between AT-rich DNA binding and Okihiro syndrome”.
# Changes are numbered by the printed parent chain.
# Tests used:
# Experiment in all cases: HT-SELEX; high values mean tight binding
# Conditions in all cases: protein: recombinant; vector His6-GST; dsDNA, one strand shown
# [1] = biological target: T1, SALL4 ZFC4 WT (HT-SELEX) (Mus musculus, UniProt Q8BX22 870-940)
# T1 sequence: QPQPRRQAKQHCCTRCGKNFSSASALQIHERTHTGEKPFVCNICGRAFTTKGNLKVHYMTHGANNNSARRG
# Procedure, shortened: (§1)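 Recombinant mouse SALL4 zinc finger cluster 4 (residues 870–940, 1 µg), purified, was mixed with library DNA (1.5 µg in the first cycle, 200 ng thereafter) in 100 µl of buffer containing 10 mM Tris–HCl pH 7.5, 50 mM NaCl, poly(dI-dC) and DTT, and left for 10 min at room temperature. Complexes were captured on Ni2+ beads, washed, amplified by PCR and reselected for up to 6 cycles in triplicate, after which MiSeq sequencing and a 6-mer scan followed. Binding signal is the read fraction of each canonical k-mer, given as fold change relative to the starting random library.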
# [2] = biological target: T2, SALL4 ZFC4 R900W (HT-SELEX) (Mus musculus, UniProt Q8BX22 870-940, R900W)
# T2 sequence: T1 sequence with R31W
# Procedure, shortened: as §1
# [3] = biological target: T3, SALL4 ZFC4 G921D (HT-SELEX) (Mus musculus, UniProt Q8BX22 870-940, G921D)
# T3 sequence: T1 sequence with G52D
# Procedure, shortened: as §1
Sequence,binding signal [1] [fold-change vs cycle 0],binding signal [2] [fold-change vs cycle 0],binding signal [3] [fold-change vs cycle 0]
AGCACC,0.328 ± 0.0258,0.375 ± 0.0109,0.521 ± 0.0558
ACTAGA,1.39 ± 0.0596,1.52 ± 0.0902,1.41 ± 0.142
GTTCCA,0.74 ± 0.03,0.862 ± 0.0102,0.915 ± 0.0401
CTATGC,0.624 ± 0.0148,0.702 ± 0.0118,0.796 ± 0.0538
CGTGTA,0.651 ± 0.0387,0.756 ± 0.0247,0.812 ± 0.0246
CGTTAC,0.817 ± 0.0239,0.932 ± 0.0341,0.941 ± 0.0136
GTTCTA,1.28 ± 0.0473,1.39 ± 0.0453,1.33 ± 0.108
AACTCA,1.37 ± 0.0562,1.48 ± 0.0196,1.4 ± 0.113
CGAATA,1.1 ± 0.0554,1.13 ± 0.0519,1.14 ± 0.0398
ATATGA,3.11 ± 0.303,2.07 ± 0.156,1.85 ± 0.196
AACCAA,1.22 ± 0.0287,1.31 ± 0.0414,1.28 ± 0.0656
GTTAAA,1.66 ± 0.0709,1.8 ± 0.123,1.61 ± 0.154
AATTTA,2.91 ± 0.251,2.35 ± 0.145,2.04 ± 0.225
CCAGGA,0.465 ± 0.017,0.546 ± 0.0174,0.63 ± 0.0152
CTTTAA,1.84 ± 0.0654,1.95 ± 0.0889,1.69 ± 0.149
ATACCG,0.646 ± 0.0192,0.699 ± 0.038,0.799 ± 0.0271
TGCAAA,1 ± 0.0674,0.975 ± 0.0411,1.03 ± 0.0183
AAATTT,2.66 ± 0.248,2.17 ± 0.141,1.93 ± 0.166
CGAGGA,0.409 ± 0.0195,0.5 ± 0.0275,0.587 ± 0.0701
ACTAAA,1.81 ± 0.0352,1.9 ± 0.121,1.69 ± 0.128
GGTAGA,0.746 ± 0.0282,0.849 ± 0.0219,0.892 ± 0.0246

Sequence,binding signal [1] [fold-change vs cycle 0],binding signal [2] [fold-change vs cycle 0],binding signal [3] [fold-change vs cycle 0]
ACACTG,0.743 ± 0.0572,0.877 ± 0.0574,0.908 ± 0.0148
ATGCAG,0.674 ± 0.0311,0.754 ± 0.0134,0.818 ± 0.0231
GGTGTA,0.751 ± 0.0241,0.855 ± 0.0293,0.889 ± 0.0301
ACAGAA,1.26 ± 0.036,1.37 ± 0.0837,1.3 ± 0.0881
CTCCTC,0.611 ± 0.00845,0.705 ± 0.0481,0.774 ± 0.0379
AAACGT,1.02 ± 0.0198,1.17 ± 0.0143,1.14 ± 0.0434
ATAGTA,2.1 ± 0.131,2.08 ± 0.149,1.83 ± 0.209
AAACAT,1.93 ± 0.14,1.88 ± 0.0797,1.72 ± 0.14
ATCTCC,0.945 ± 0.0285,1.04 ± 0.0372,1.06 ± 0.0438
CTAATA,2.24 ± 0.127,2.01 ± 0.099,1.81 ± 0.144
TAATAA,5.02 ± 0.619,2.78 ± 0.312,2.32 ± 0.357
CAAGAA,1.26 ± 0.0324,1.43 ± 0.0703,1.35 ± 0.104
ATTATG,2.78 ± 0.17,1.94 ± 0.0249,1.74 ± 0.121
GATTCA,1.35 ± 0.0551,1.38 ± 0.0852,1.33 ± 0.0688
CTCAAC,0.775 ± 0.0132,0.9089 ± 0.00888,0.928 ± 0.0107
ATTTGC,0.914 ± 0.0535,0.9 ± 0.0391,0.981 ± 0.0312
ATGTCA,1.23 ± 0.0617,1.34 ± 0.0399,1.32 ± 0.0617
AAGATA,2.25 ± 0.105,2.22 ± 0.148,1.9 ± 0.223
GGGAAA,0.693 ± 0.0334,0.767 ± 0.0294,0.812 ± 0.0285
CCCCTA,0.489 ± 0.0364,0.584 ± 0.015,0.638 ± 0.0291
CTCGGA,0.396 ± 0.0242,0.468 ± 0.0145,0.589 ± 0.0706

Sequence,binding signal [1] [fold-change vs cycle 0],binding signal [2] [fold-change vs cycle 0],binding signal [3] [fold-change vs cycle 0]
CACGTG,0.391 ± 0.0518,0.459 ± 0.0227,0.562 ± 0.0574
CAACTC,0.778 ± 0.0269,0.92 ± 0.0298,0.994 ± 0.018
ATACTG,1.31 ± 0.0361,1.4 ± 0.0644,1.36 ± 0.0801
CTCACC,0.488 ± 0.0202,0.56 ± 0.0155,0.677 ± 0.0522
CTAAAG,1.22 ± 0.0556,1.43 ± 0.0823,1.34 ± 0.112
GGGGTA,0.484 ± 0.0383,0.541 ± 0.0115,0.611 ± 0.0687
GGGTCA,0.435 ± 0.0224,0.513 ± 0.0178,0.619 ± 0.0472
CCATAC,0.84 ± 0.0342,0.88 ± 0.0149,0.931 ± 0.0299
ATGTGG,0.714 ± 0.021,0.787 ± 0.0136,0.851 ± 0.0464
CAGGAA,0.785 ± 0.0392,0.921 ± 0.0224,0.918 ± 0.0252
TAACTA,2.23 ± 0.0839,2.06 ± 0.126,1.82 ± 0.187
ACGGTG,0.355 ± 0.0186,0.414 ± 0.0142,0.528 ± 0.0554
CAAAGC,0.565 ± 0.00649,0.654 ± 0.0334,0.761 ± 0.0246
CGATAG,0.68 ± 0.0214,0.774 ± 0.0246,0.851 ± 0.0176
CCGGAA,0.325 ± 0.0139,0.368 ± 0.0111,0.491 ± 0.0897
CTAGTC,0.766 ± 0.0364,0.918 ± 0.0254,0.941 ± 0.0142
AAATCG,0.874 ± 0.0288,0.918 ± 0.0124,1.02 ± 0.0396
AATTCC,1.34 ± 0.0764,1.36 ± 0.0844,1.31 ± 0.0693
ATGGGG,0.486 ± 0.0322,0.546 ± 0.0309,0.615 ± 0.052
AGTCTA,1.25 ± 0.0412,1.41 ± 0.0887,1.37 ± 0.0788
ATTAAA,3.73 ± 0.281,2.54 ± 0.18,2.14 ± 0.26

Sequence,binding signal [1] [fold-change vs cycle 0],binding signal [2] [fold-change vs cycle 0],binding signal [3] [fold-change vs cycle 0]
AACTAC,1.27 ± 0.0931,1.37 ± 0.099,1.32 ± 0.108
CAGTGG,0.426 ± 0.0423,0.497 ± 0.0328,0.595 ± 0.0248
ATCTGC,0.624 ± 0.0226,0.711 ± 0.0187,0.798 ± 0.0337
ACAGCT,0.616 ± 0.0411,0.714 ± 0.0328,0.811 ± 0.0395
CATGAG,0.884 ± 0.0345,0.992 ± 0.0188,1.03 ± 0.0481
ATATCC,1.52 ± 0.0519,1.43 ± 0.0827,1.37 ± 0.0764
TAGGGA,0.931 ± 0.0124,0.998 ± 0.0215,1.02 ± 0.0328
CACAAA,0.978 ± 0.0432,1.1 ± 0.0594,1.09 ± 0.0653
GCTGTA,0.574 ± 0.0425,0.653 ± 0.0229,0.75 ± 0.0402
ATTGCC,0.502 ± 0.0233,0.566 ± 0.0263,0.699 ± 0.0539
AAGACA,1.28 ± 0.0466,1.42 ± 0.0793,1.35 ± 0.0674
AAGCAC,0.582 ± 0.0244,0.678 ± 0.0144,0.796 ± 0.0229
GAACAC,0.766 ± 0.0374,0.901 ± 0.0255,0.932 ± 0.0461
CTTAAG,1.38 ± 0.0318,1.56 ± 0.0368,1.46 ± 0.11
AAACAC,1.06 ± 0.0292,1.16 ± 0.0244,1.189 ± 0.0109
ACCCTC,0.489 ± 0.00987,0.562 ± 0.0409,0.66 ± 0.0504
GACTCA,0.768 ± 0.0401,0.889 ± 0.022,0.937 ± 0.0191
CTGCTC,0.36 ± 0.0162,0.436 ± 0.00828,0.567 ± 0.028
AGCTTG,0.638 ± 0.0175,0.764 ± 0.0176,0.841 ± 0.049
ATGTTC,1.28 ± 0.0355,1.37 ± 0.0462,1.36 ± 0.0792
CAATCA,1.31 ± 0.0592,1.41 ± 0.0553,1.4 ± 0.0622
